# KB-3-1 cytotox: kills parental KB-3-1 adenocarcinoma cells; KB-3-1 viability, CellTiter-Glo ATP luminescence, 72 h; Potency, µM (titrated, usually from 46.1 µM), most hits filed as cytotoxic; 400,000 tested, 1.4% active; AID 1347075; also: nearly all actives have a fitted effect of over 60% in size
#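 72 h, 37 °C compound treatment of KB-3-1 parental cells; CellTiter-Glo added, 10 min, luminescence read. Data corrected against DMSO-only plates and normalized before curve fitting.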
# KB-V1 MDR tox: kills drug-selected multidrug resistant KB-V1 cells. KB-V1 MDR cells viability, CellTiter-Glo, 72 h. Potency, µM (titrated, usually from 46.1 µM), actives largely listed as cytotoxic. 400,000 tested, 3.4% active. AID 1347076; also: nearly all actives have a fitted effect of over 60% in size
#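 Cells of the MDR subline KB-V1 are plated, dosed with compound at multiple concentrations, and incubated 72 h at 37 degrees C; CellTiter-Glo is then added and luminescence read after 10 min.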
# MCF10A rerep: inducers of DNA re-replication in MCF 10A breast cells | MCF 10A DNA re-replication, Hoechst nuclear intensity, 48 h | Potency, µM (titrated, usually from 46.1 µM), most hits filed as activators | 350,000 tested, 2.9% active | AID 624296; also: nearly all actives have a fitted effect of over 50% in size
# D3 antag: D3 dopamine receptor (human) antagonism; D3R cells, DiscoveRx beta-arrestin luminescence, antagonist mode; hits give low values; max response, negative = inhibition, %; AID 652054; P35462; 360,000 tested, 2.5% active; in the data active = max response below about -50%; inconclusive = no clear call, values can overlap the other calls
# Target sequence (P35462 whole entry, looked up): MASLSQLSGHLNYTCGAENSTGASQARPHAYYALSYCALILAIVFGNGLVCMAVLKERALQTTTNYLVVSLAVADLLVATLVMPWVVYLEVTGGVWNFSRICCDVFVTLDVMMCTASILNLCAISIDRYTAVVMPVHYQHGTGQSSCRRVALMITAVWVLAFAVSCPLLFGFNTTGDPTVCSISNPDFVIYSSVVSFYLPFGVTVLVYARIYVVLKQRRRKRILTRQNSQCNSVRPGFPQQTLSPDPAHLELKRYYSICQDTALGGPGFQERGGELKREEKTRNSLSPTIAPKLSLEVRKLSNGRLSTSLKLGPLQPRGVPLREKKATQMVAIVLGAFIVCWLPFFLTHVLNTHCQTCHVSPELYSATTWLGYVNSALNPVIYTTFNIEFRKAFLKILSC
#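 Cells expressing the human receptor were seeded at 1500 cells/well, incubated overnight at 37 degrees C in 5% CO2, then exposed to library compounds with dopamine controls for 90 minutes at 37 degrees C before luminescent detection.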
# SW480 rereplic: DNA re-replication induction in SW480 cells; SW480 DNA re-replication, Hoechst DNA content imaging, 48 h; Potency, µM (series often up to 46.1 µM), usual class: activators; 340,000 tested, 1.8% active; AID 624297; also: nearly all actives have a fitted effect of over 55% in size
#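 250 cells/well; 23 nL cpd via pin tool; 48 hr, 37 C, 5% CO2; Hoechst 40 min; imager read of total nuclear intensity, ex 405/em 500-530 nm.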
# D3 ag: D3 dopamine receptor (human) agonism. 410,000 tested, 0.58% active. P35462. D3R DiscoveRx beta-arrestin cells, luminescence, 90 min. max activation, %; in the data active = max activation above about 30%
#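 Agonist-mode cell screen: cells plated at 1500/well and incubated overnight at 37 °C, then exposed to library compounds for 90 min at 37 °C. Detection reagent was added for 30–60 min at room temperature, and luminescence was read.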
# A number is an active result; – = inactive; ? = inconclusive; · = no result shown; [ ] = another dose, or the depositor's remark. Compounds with a hit are over-represented: about 8.9% of the library has one in this group of screens. Unless noted, calls follow the shape of the dose curve; as a rule, active = well fitted curve in the direction sought with a large enough effect; inconclusive = small, poorly fitted or top-dose-only effect, or another doubt; inactive = no such curve, though single readings can be large; an effect the other way counts as inactive or inconclusive.
SMILES,KB-3-1 cytotox,KB-V1 MDR tox,MCF10A rerep,D3 antag,SW480 rereplic,D3 ag
COC(=O)[C@H]1[C@H]2C[C@@H]3c4[nH]c5ccccc5c4CCN3C[C@H]2C[C@@H](OC(=O)c2cc(OC)c(OC)c(OC)c2)[C@@H]1OC,·,·,–,·,?,–
O=C(/C=C/N1CCOCC1)c1ccc(-c2ccccc2)cc1,–,?,–,–,15µM,–
CCCCCCCCCCOC(=O)Cn1c(COc2ccccc2OC)[n+](C)c2ccccc21,?,–,5.8µM,–,?,–
COc1cc(CNCCc2c[nH]c3ccccc23)cc(Cl)c1OCC(N)=O,–,–,?,?,–,–
Cc1sc2c(c1C)c(=O)n(-c1ccc(Cl)cc1)c(=O)n2Cc1cc(=O)n2ccccc2n1,–,–,–,-54.5,–,–
Cc1oc2c(c1C(=O)c1ccc(Cl)cc1)C(=O)C(=O)c1ccccc1-2,?,16.4µM,7.31µM,?,–,–
CCc1nc2ccc(C(=O)NCCc3ccccn3)cn2c1N(C)CCC(C)C,–,–,·,–,·,–
CCN1CCN(c2nc(Nc3ccccc3)nc(N)c2[N+](=O)[O-])CC1,–,–,–,–,–,–
CCN(CC)c1ccc2cc(S(=O)(=O)c3ccc(Cl)cc3)c(=O)oc2c1,–,–,?,–,18µM,–
CCSc1nnc2c(n1)OC(c1ccc(OC)c(OC)c1)N(C(C)=O)c1ccccc1-2 (stereo not drawn),–,–,·,·,·,–
O=C(c1ccc(CN2CCc3ccccc3C2)cc1)N1CCN(c2ccccc2)CC1,–,–,–,-62,–,–
Fc1cccc2sc(Nc3nc4ccccc4s3)nc12,–,21µM,?,–,–,–
CCCSc1nc2sc3c(c2c(=O)n1-c1ccc(C)cc1)CCCC3,·,·,·,·,·,–
Cc1cccc(N2C(=O)CC(Sc3nc(C)c4c(n3)CCCC4)C2=O)c1 (stereo not drawn),–,16µM,–,–,5.8µM,–
CCOC(=O)Nc1nc(-c2ccccc2)c(C(=O)c2ccccc2)s1,0.82µM,1.16µM,1.16µM,?,0.92µM,–
CCOC(=O)c1sc2nc(CC(=O)OC)nc(NCCN3CCOCC3)c2c1C,?,3.7µM,–,–,–,–
Brc1ccc(-c2cc3c(N4CCN(c5ccccc5)CC4)nccn3n2)cc1,–,–,·,·,·,–
Cc1nc(SCc2cccc(F)c2)c2oc3ccccc3c2n1,–,–,–,–,–,–
Cc1nc(SCC(=O)Nc2ccccc2Cl)c2c(C)c(C)sc2n1,?,–,23µM,–,–,–
Cc1ccc(C)c(NC(=O)c2cc(S(=O)(=O)N3CCCCCC3)ccc2F)c1,–,–,·,·,·,–
Cc1ccc(Cl)cc1NC(=O)COCc1cc(-c2ccco2)on1,–,–,·,·,·,–
COc1ccc(Cl)cc1NC(=O)c1cc(-c2ccc3c(c2)OCO3)on1,–,–,·,·,·,–
N#Cc1ccc(N2CCN(S(=O)(=O)c3ccc4c(c3)CC(=O)N4)CC2)cc1,?,–,·,·,·,·
COc1ccc(CN2CC[C@H]3C=CC[C@@H](C(=O)Nc4nccs4)[C@H]3C2=O)cc1OC,–,–,·,·,·,·
O=C(Nc1ccccc1F)c1cccc(C(=O)Nc2ccccc2F)c1,–,–,–,–,–,–
SMILES,KB-3-1 cytotox,KB-V1 MDR tox,MCF10A rerep,D3 antag,SW480 rereplic,D3 ag
CCOC(=O)c1c(NC(=O)C2=C(C)NC(=S)NC2c2ccc(C)cc2)sc(C)c1C (stereo not drawn),?,21µM,?,-53,–,–
CCN(CC)CCNC(=O)CCCCn1c(=S)[nH]c2c([nH]c3ccc(OC)cc32)c1=O,–,–,–,-56,–,–
CCc1ccc(NC(=O)[C@H](NC(=O)[C@@H]2Cc3ccccc3CN2)c2ccccc2)cc1,–,?,–,-101,?,–
CC(=O)Nc1ccc(-c2ccnc3c2CC(C(=O)NCCc2ccccc2)O3)cc1 (stereo not drawn),–,–,·,–,·,–
C=C(C)COc1ccc(-c2[nH]ncc2-c2ccc(OC)cc2)c(O)c1,–,–,?,–,–,–
COc1cc(/C=C2\SC(=S)N(NC(=O)c3ccc(O)c(OC)c3)C2=O)ccc1O,–,–,–,-75,–,–
COc1cc(SC)ccc1C(=O)Nc1ccc(C)cc1,?,?,–,–,–,–
COc1ccc(-c2nc(C)c(CCNS(=O)(=O)c3cc(Cl)ccc3Cl)s2)cc1,15µM,21µM,·,·,·,–
COc1cccc(-c2cccc3c2NC(=O)C3(C)Cc2cccc(F)c2)c1 (stereo not drawn),?,?,·,-70,·,–
O=C(CSC1=Nc2ccccc2C2CC=NN12)Nc1ccc(F)c(F)c1F (stereo not drawn),–,–,21µM,–,–,–
CN(C)c1cc[n+](CC(=O)Nc2cc(C(F)(F)F)ccc2Cl)cc1,–,–,?,-59,?,–
COc1ccc2c(c1)[n+](=O)c(C(C)=O)c(C)n2[O-],–,–,–,–,–,–
COC(=O)N1C(=O)[C@@](c2ccccc2)(C2CCCCC2)N1C(=O)OC,–,–,15µM,-54,–[9.22 µM],–
CC1CCn2c(nc3cc(C(=O)NCc4ccccc4)ccc32)C1 (stereo not drawn),·,·,·,·,·,–
CCN1CCN(Cc2ccc(NC(=O)c3cc(NC(=O)c4cc(C)on4)cc(OC)c3)cc2C(F)(F)F)CC1,?,?,–,?,?,–
O=C(N/N=C/c1cccc(F)c1)c1ccc(Cl)cc1,–,–,–,–,–,–
Cc1cc(C)c(NC(=O)CCN2CCCCC2)c(C)c1,–,–,·,·,·,–
COc1ccc(C(O)(CCN2CCOCC2)c2ccccc2)cc1 (stereo not drawn),–,–,–,–,–,–
CCc1ccccc1NC(=O)c1cnc2sc(N3CCOCC3)nn2c1=O,–,?,·,·,·,–
O=C(O)CSc1nc(-c2ccc(Cl)cc2)nc2c1oc1ccccc12,–,–,23µM,–,–,–
CN(CC(=O)Nc1ccc(F)cc1)C(=O)CCc1nc2ccccc2c(=O)[nH]1,–,?,–,-54.3,–,–
COc1ccc(NC(=O)c2cc3c(s2)-c2c(C)cccc2OC3)cc1Cl,–,–,·,·,·,–
COc1ccc(NC(=O)CN(C)C(=O)CNC(=O)c2ccc3c(c2)OCO3)cc1,–,–,–,–,–,–
Cc1ccc(Sc2ccc(CN3CCCCC3)cc2[N+](=O)[O-])cc1,–,–,–,-106,–,–
Cc1ccc(NC(=O)CSc2n[nH]c(-c3ccccn3)n2)cc1,?,–,?,–,5.2µM,–
c1ccc2c(c1)nc(N1CCCCC1)c1ccccc12,–,–,–,–,–,–
COc1ccc(N(Cc2cc3ccccc3[nH]c2=O)S(C)(=O)=O)cc1,–,16µM,–,–,–,–
COc1cc(-c2nc3ccccc3s2)ccc1O,–,–,–,–,–,–
CCOc1cc(N2CCOCC2)c(OCC)cc1NS(=O)(=O)c1ccc(Cl)s1,6.51µM,5.17µM,6.31µM,?,18.4µM,–

# Screening results from PubChem BioAssay.
